Assay results taken from the supplement of paper PMC11732987, “Enantioselective OTUD7B fragment discovery through chemoproteomics screening and high-throughput optimisation” (Communications Chemistry, 2025).

Target: T1, USP38 (UniProt Q8NB14)
T1 sequence (whole entry): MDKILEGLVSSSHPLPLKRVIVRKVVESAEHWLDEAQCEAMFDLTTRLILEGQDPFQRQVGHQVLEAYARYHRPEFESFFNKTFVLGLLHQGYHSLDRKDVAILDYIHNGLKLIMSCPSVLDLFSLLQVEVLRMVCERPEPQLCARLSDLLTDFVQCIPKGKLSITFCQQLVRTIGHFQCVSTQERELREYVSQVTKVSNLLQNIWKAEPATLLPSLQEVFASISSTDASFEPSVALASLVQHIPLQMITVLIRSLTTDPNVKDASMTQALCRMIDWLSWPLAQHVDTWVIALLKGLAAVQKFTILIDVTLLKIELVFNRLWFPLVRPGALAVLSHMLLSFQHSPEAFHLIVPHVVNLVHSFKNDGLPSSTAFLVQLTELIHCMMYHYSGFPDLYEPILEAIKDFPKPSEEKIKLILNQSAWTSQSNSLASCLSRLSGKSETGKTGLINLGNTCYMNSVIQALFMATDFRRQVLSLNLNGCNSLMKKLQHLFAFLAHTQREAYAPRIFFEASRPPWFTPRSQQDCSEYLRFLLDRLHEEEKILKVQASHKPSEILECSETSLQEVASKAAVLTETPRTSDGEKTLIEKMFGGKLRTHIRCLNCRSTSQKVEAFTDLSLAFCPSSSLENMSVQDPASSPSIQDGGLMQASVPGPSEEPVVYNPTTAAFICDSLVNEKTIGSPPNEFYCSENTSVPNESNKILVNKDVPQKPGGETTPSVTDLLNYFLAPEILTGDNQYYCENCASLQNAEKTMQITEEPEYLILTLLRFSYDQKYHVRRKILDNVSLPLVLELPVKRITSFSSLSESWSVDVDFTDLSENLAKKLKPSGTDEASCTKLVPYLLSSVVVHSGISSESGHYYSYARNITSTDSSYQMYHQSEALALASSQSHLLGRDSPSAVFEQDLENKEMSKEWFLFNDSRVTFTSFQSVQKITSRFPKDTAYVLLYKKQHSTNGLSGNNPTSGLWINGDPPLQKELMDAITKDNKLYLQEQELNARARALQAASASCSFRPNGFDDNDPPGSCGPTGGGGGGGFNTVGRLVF
Assay: log2 ratio of Biotin-Ahx-Ub-VS probe labelling (compound/DMSO); higher = less target engagement, active = hit call of the paper (q ≤ 0.05, log2 ratio ≤ -1)
Details: treatment time: 3 h
How it was run: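 Average ratios of compound to vehicle were obtained by unpaired t-test. Beforehand, 495 µg samples of HEK293T lysate in buffer with protease inhibitors were treated in triplicate with compound over a concentration series or vehicle for 3 h, then with 0.5 µM final Biotin-Ahx-Ub-VS for 1 h. Labelled deubiquitinases were NeutrAvidin-enriched, digested and quantified label-free by diaPASEF LC-MS/MS in Spectronaut, normalised to the global median. Values are log2 and cover proteins with at least two unique peptides.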

Measured: log2 ratio of Biotin-Ahx-Ub-VS probe labelling

O=C(CCl)NC1CCCc2ccccc21 (centres undefined)
inactive: compound concentration: 0.78uM -0.0722 | compound concentration: 1.56uM -0.0473 | compound concentration: 3.13uM -0.124 | compound concentration: 6.25uM -0.102 | compound concentration: 12.5uM -0.214 | compound concentration: 25uM -0.157 | compound concentration: 50uM -0.0382 | compound concentration: 100uM -0.104 | compound concentration: 200uM -0.148
